Hits are enriched below; roughly 2.1% of the tested compounds scored in any of these assays.
aSyn yeast inh – alpha-synuclein toxicity inhibition in yeast | Yeast expressing alpha-synuclein, growth rescue, BacTiter-Glo, 24 h | 370,000 compounds, 0.14% hits | Potency, µM (titrated, usually from 46.1 µM), usual class: activators; also: nearly all actives have a fitted effect of over 65% in size
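Readout is rescue of growth in alpha-synuclein-expressing yeast, so inhibitors of toxicity appear as activators. Growth after 24 hr at 30 deg C in galactose medium is quantified by luminescence.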
TDP43 rescue – inhibitors of TDP-43 toxicity in yeast. TDP-43 expressing yeast growth rescue, BacTiter-Glo, 24 h. Potency, µM (top dose mostly 46.1 µM), usual class: activators. 410,000 compounds, 1.8% hits. AID 652104; also: nearly all actives have a fitted effect of over 50% in size
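Galactose-induced TDP-43 yeast, OD600=0.02, compound pinned; 24 hr, 30 deg C; BacTiter-Glo luminescence for growth. Inhibitors of TDP-43 toxicity read as activators.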
FUS suppressor – suppressors of FUS proteinopathy in yeast | 390,000 compounds, 0.24% hits | Potency, µM (titrated, usually from 76.6 µM), most hits filed as activators | S. cerevisiae FUS-expressing, growth rescue, OD600, 24 h; also: nearly all actives have a fitted effect of over 55% in size
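S. cerevisiae expressing FUS from galactose induction served as the toxicity model. Growth after 24hr at 30C, read as absorbance at 600 nm, indicates suppression of toxicity; compounds dosed at several concentrations.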
Abeta yeast res – restores growth of yeast expressing A-beta42 peptide. AID 1347071. Potency, µM (highest dose often 46.1 µM), most hits filed as activators. 410,000 compounds, 0.063% hits. yeast expressing A-beta42, growth rescue, OD600, 48 h; response scale: 0% DMSO, 100% iron-clioquinol control; also: nearly all actives have a fitted effect of over 55% in size
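Yeast A-beta toxicity model in growth medium with pinned compounds, 48 h at 30 C; growth read as absorbance at 600 nm. Normalized to FeCl3/clioquinol equimolar mix (positive) and DMSO (negative).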
Each line names hits and unclear results; the compound was inactive in the other large screens. Calls follow the shape of the dose curve; as a rule, active = well fitted curve in the direction sought with a large enough effect; inconclusive = small, poorly fitted or top-dose-only effect, or another doubt; inactive = no such curve, though single readings can be large; an effect the other way counts as inactive or inconclusive.

CNc1ccc(/C=C2\C=Cc3ccccc32)cc1Cl	none (no result: TDP43 rescue, FUS suppressor, Abeta yeast res)
Cc1ccccc1Sc1ncccc1[N+](=O)[O-]	TDP43 rescue 13µM
Nc1ccc(Br)c2c1C(=O)c1ccccc1C2=O	TDP43 rescue 6.3µM
COC(=O)[C@@]12CCCCN1[C@H](c1ccc(-c3ccc(F)cc3)c(OC)c1)[C@@H]1C(=O)N(C)C(=O)[C@@H]12	aSyn yeast inh inconclusive, TDP43 rescue 16µM
CCOC(=O)Cc1csc(NC(=O)COc2ccccc2)n1	none
COc1cccc(CN2CCN(C(=O)c3oc4c(F)cccc4c3C)CC2=O)c1	TDP43 rescue 20µM
COc1cccc(CNc2nc3cc(-c4cccc(Cl)c4)sc3c(=O)n2C)c1	none
COc1ccc(OC)c(S(=O)(=O)N2CCCCC2C(=O)N2CCN(CCO)CC2)c1 (configuration not stated)	none (no result: aSyn yeast inh, TDP43 rescue, Abeta yeast res)
COC(=O)[C@@]12CCCN1[C@H](c1ccc(-c3ccc(OC)cc3)cc1)[C@@H]1C(=O)N(C)C(=O)[C@@H]12	TDP43 rescue 22µM, FUS suppressor inconclusive
CCCC1CCC2(CC1)CCC2OC(=S)Nc1ccc(I)cc1 (configuration not stated)	none (no result: aSyn yeast inh, TDP43 rescue, Abeta yeast res)
NNC(=S)Nc1ccc(OC(F)(F)F)cc1	Abeta yeast res 11.2µM
CCCCN(CCCC)S(=O)(=O)c1ccc(C(=O)Nc2nnc(CSC)o2)cc1	aSyn yeast inh inconclusive
COc1ccc2nc(N(Cc3cccnc3)C(=O)COc3ccccc3)sc2c1	TDP43 rescue 16µM (no result: aSyn yeast inh)
CC(=O)Nc1ncc2c(n1)CC(c1ccco1)CC2=O (configuration not stated)	none
COc1ccc(N(CC(C)C)S(=O)(=O)c2nnc(NC(=O)c3cccs3)s2)cc1	none (no result: aSyn yeast inh)
CCOC(=O)[C@]12CCCCC/C=C\1N(CCc1ccc(Cl)cc1)C(=O)[C@H]2CC(=O)N1CCCCC1	none (no result: aSyn yeast inh, TDP43 rescue, Abeta yeast res)
CN(C)c1ccc(C(=O)Oc2cc(O/N=[N+](\[O-])N(C)C)c([N+](=O)[O-])cc2[N+](=O)[O-])cc1	none (no result: TDP43 rescue, FUS suppressor, Abeta yeast res)
CCOc1cccc(-c2nnc3sc(C4CCCCC4)nn23)c1	TDP43 rescue 18µM, FUS suppressor inconclusive
CCOC(=O)c1sc(=S)n(-c2ccc(Cl)cc2)c1C	TDP43 rescue 25µM
CCCN1CNc2c(c(=O)[nH]c(=S)n2CCc2cc(OC)ccc2OC)C1	none (no result: TDP43 rescue, FUS suppressor, Abeta yeast res)
O=C(CCS(=O)(=O)c1nc(-c2cccs2)cc(C(F)(F)F)n1)Nc1ccc(Br)cc1	TDP43 rescue inconclusive (no result: aSyn yeast inh)
C[C@@H]1C=CC(=O)O[C@@H]1c1ccc(Cl)cc1	TDP43 rescue 13µM
O=C(CN1C(=O)C2C3C=CC(C3)C2C1=O)NCc1ccccc1 (configuration not stated)	none
O=C(Nc1ccc2c(c1)OCCO2)c1cnn(-c2ccccc2)n1	TDP43 rescue 18µM
CC(C)(C)S(=O)N1Cc2cc(C(=O)NCC(F)(F)F)nc(-c3cccc(-c4cccc(F)c4)c3)c2[C@@H]1CCO (some centres not stated)	FUS suppressor 22µM
Cc1nnc(SCc2c(Cl)cccc2Cl)s1	TDP43 rescue 16µM
CCOC(=O)c1ccccc1NC(=S)N1CCC(C)CC1	TDP43 rescue 11µM
Cc1cc(C)c(O)c(-c2n[nH]c3c2C(c2cccc(O)c2)N(Cc2ccco2)C3=O)c1 (configuration not stated)	FUS suppressor 31.6µM
COc1ccc(OC)c(-c2csc(NC(=O)Cc3ccccc3F)n2)c1	TDP43 rescue inconclusive
Cc1nc(C/C(=N\Nc2ccccc2)c2ccc(O)cc2O)cs1	TDP43 rescue 20µM
CCN(CC)CCCNC(=O)C1c2ccccc2C(=O)N(C)C1c1ccc(OC)cc1 (configuration not stated)	TDP43 rescue 22.4µM
c1ccc(C2Nc3ccccc3C3OCCCC23)cc1 (configuration not stated)	TDP43 rescue 11µM
C/C(=N\NC(=O)c1cc(-c2cccs2)nc2ccccc12)c1ccccn1	aSyn yeast inh 14µM, TDP43 rescue 22µM, Abeta yeast res 13µM
Cc1cccc(-n2ccnc2SCC(=O)Nc2ccccc2C(F)(F)F)c1	none
Cc1nc2sc(C(N)=O)c(N)c2c(-c2ccc(Br)cc2)c1C(=O)Nc1ccc(Cl)cc1	TDP43 rescue 22µM, FUS suppressor inconclusive (no result: aSyn yeast inh)
CC(C#N)Sc1ncnc2sc3c(c12)CCC3 (configuration not stated)	none
CC12CCC(=O)N1C(C(=O)Nc1nc(-c3ccccc3Cl)cs1)CS2 (configuration not stated)	TDP43 rescue 10µM
COC1=C[C@H](C(=O)NCc2ccccn2)[C@H](C)[C@@H](c2ccccc2)CC1=O	none (no result: aSyn yeast inh, TDP43 rescue, Abeta yeast res)
COc1ccc(-c2nc3c4ccccc4ccn3c2Cc2ccccc2C(F)(F)F)cc1OC	TDP43 rescue 20µM, FUS suppressor inconclusive
COc1ccc(-c2nc(NC(=O)Cn3ccc(C(F)(F)F)n3)sc2C)cc1	TDP43 rescue 35µM
CC(=O)c1cccc(-c2ccnc3c2CC(C(=O)Nc2ccc(Cl)cc2)O3)c1 (configuration not stated)	FUS suppressor inconclusive
CCCCC(CC)CNC(=O)c1ccc2c(=O)n(CCOC)c(=O)[nH]c2c1 (configuration not stated)	none
Cn1nnc2c(N3CCN(c4ccccc4F)CC3)ncnc21	none (no result: aSyn yeast inh)
COCCCNC(=O)C[C@H]1C[C@@]2(C(=O)OC)C(=C[C@H](C(C)C)O[C@@H]2C2CC2)N(Cc2ccco2)C1=O	none (no result: aSyn yeast inh, TDP43 rescue, Abeta yeast res)
O=C(Nc1ccccc1)C1Cc2c(-c3ccccc3Oc3ccccc3)ccnc2O1 (configuration not stated)	none
CSc1c(-c2ccccn2)c(N)nn1C(=O)C1CC1	TDP43 rescue 11µM
O=C(c1ccc(F)cc1F)N1CCN(S(=O)(=O)c2ccc3c(c2)OCCO3)CC1	TDP43 rescue 13µM (no result: FUS suppressor)
COc1ccc(-c2csc3ncnc(N4CCN(c5cccc(Cl)c5)CC4)c23)cc1	none (no result: FUS suppressor)
Cc1nn(C)c(C(=O)N/N=C/c2cccc(Oc3ccccc3)c2)c1Br	TDP43 rescue 4.5µM
CCCN(CCC)CCNC(=O)c1cc2c(=O)n(C)c3ccccc3c2n1C	aSyn yeast inh 11µM
Cc1c(CC(=O)N2CCC(C(=O)O)CC2)c(=O)oc2cc3c(cc12)CCC1(CCCCC1)O3	none
O=C(c1cc(-c2ccc(O)cc2)on1)N1CCN(c2ccc(F)cc2)CC1	TDP43 rescue 15.8µM, Abeta yeast res inconclusive
O=C(Nc1ccc(F)c(C(F)(F)F)c1)Nc1nnc(-c2ccncc2)s1	none (no result: aSyn yeast inh, TDP43 rescue, Abeta yeast res)
COc1ccc(NC2=C(Cl)C(=O)N(c3ccccc3)C2=O)c(OC)c1	none
CCOC(=O)CCCNC(=O)O[C@@H]1CC[C@@]23CCCN2C(=O)CCC[C@H]3C1	none (no result: aSyn yeast inh, TDP43 rescue, Abeta yeast res)
CCN(CC)C(=O)CN1C(=O)C2CCCCN2C(=O)c2ccccc21 (configuration not stated)	none (no result: aSyn yeast inh, TDP43 rescue, Abeta yeast res)
CCCN1CNc2c(c(=O)[nH]c(=S)n2CCc2cc(Cl)ccc2Cl)C1	none (no result: TDP43 rescue, FUS suppressor, Abeta yeast res)
